The results in this text go back to PubChem BioAssay (NCATS).

A short description of assay [1]: P-glycoprotein substrates identified in KB-8-5-11 adenocarcinoma cell line, qHTS therapeutic library screen (AID 1346987). Also: nearly all actives have a fitted effect of over 65% in size. As to activity change, negative = cytotoxicity: series mostly up to about 44 µM; % is scaled to controls: 0 for no effect and ±100 for the full control effect. The essentials:
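KB-8-5-11, a colchicine-selected P-gp-overexpressing KB-3-1 subline, was grown without colchicine for the assay. Cells were seeded at 500 cells/well, dosed in concentration-response and incubated 72 h at 37 degree C, 5% CO2. Viability was read by CellTiter-Glo luminescence.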

Assay [2] can be described thus: P-glycoprotein substrates identified in KB-3-1 adenocarcinoma cell line, qHTS therapeutic library screen (AID 1346986). Also: nearly all actives have a fitted effect of over 60% in size. Put shortly: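 KB-3-1 parental and colchicine-selected P-gp-overexpressing KB-8-5-11 cells (colchicine omitted during assay), 500 cells/well, dosed in dose-response for 72 h at 37 °C; CellTiter-Glo luminescence. Cytotoxic: curve class -1.1 to -2.4, max response >50%, AC50 < 10 uM.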

Assay [3] deals with Zika virus NS2B-NS3 protease (unlinked complex). The experiment in a line: Primary screen GU Rhodamine qHTS for Zika virus inhibitors: Unlinked NS2B-NS3 protease assay (AID 1347159). Also: nearly all actives have a fitted effect of over 60% in size. Also: potency is read from the fitted curve at half-maximal effect. As to activity change, negative = inhibition: % is scaled to controls: 0 for no effect and ±100 for the full control effect. Put shortly: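 Noncovalent NS2B hydrophilic domain/NS3 protease complex (25 nM final) in 10 mM Tris-HCl pH 8.0, 0.01% Tween 20, preincubated 15 min with compounds (up to 114 microM), then 1.5 microM Rhodamine110 substrate. Fluorescence change over 15 min fitted to 4-parameter Hill.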

The subject of assay [4] is Zika virus NS2B-NS3 protease (linked construct). The experiment in a line: Primary screen NINDS Rhodamine qHTS for Zika virus inhibitors (AID 1347160). Also: nearly all actives have a fitted effect of over 55% in size. As to activity change, negative = inhibition: % is scaled to controls: 0 for no effect and ±100 for the full control effect. The essentials:
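Purified NS2B-NS3 protease with the NS2B hydrophilic domain joined by a flexible linker (25 nM) in 10 mM Tris-HCl pH 8.0, 0.01% Tween 20, preincubated 15 min at RT with compound; Rhodamine110 peptide substrate 1.5 µM; fluorescence change over 15 min; 4-parameter Hill fit.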

Assay [5] can be described thus: Confirmatory screen GU Rhodamine qHTS for Zika virus inhibitors qHTS (AID 1347157). Also: potency is read from the fitted curve at half-maximal effect; nearly all actives have a fitted effect of over 70% in size. The essentials:
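Compounds, tested up to 114 microM, were incubated for 15 minutes with 25 nM unlinked NS2B-NS3 protease at pH 8.0. Cleavage of 1.5 microM Rhodamine110 substrate was then followed by fluorescence for 15 minutes.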

Assay [6] is described as follows: Confirmatory screen NINDS Rhodamine qHTS for Zika virus inhibitors (AID 1347161). Also: potency is read from the fitted curve at half-maximal effect; nearly all actives have a fitted effect of over 60% in size. The essentials: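 Kinetic fluorescence (Ex 480 nm, Em 540 nm) over 15 min with 1.5 microM Rhodamine110 peptide and 25 nM linked protease.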

Records with an inconclusive call do not appear. A number with no mark means an inactive call. The source made the active and inactive calls. Calls follow the shape of the dose curve; as a rule, active = well fitted curve in the direction sought with a large enough effect; inconclusive = small, poorly fitted or top-dose-only effect, or another doubt; inactive = no such curve, though single readings can be large; an effect the other way counts as inactive or inconclusive.

With `O=C(/C=C/c1ccc(O)c(O)c1)O[C@@H]1[C@@H](O)[C@H](OC2CCCCC2O)O[C@H](CO)[C@H]1O` (stereo partly specified), the Potency entry in assay [1] is “inactive”.

Consider `Cc1[nH]c2ccccc2c1CC(=O)N[C@@H](Cc1ccccc1)C(=O)N(C)c1ccccc1`, for which the Potency entry in assay [2], in assay [3] and in assay [4] was “inactive” throughout.

Regarding `CCCc1[nH]nc2c1C(c1cc(Cl)cc(Cl)c1O)C(C#N)=C(N)O2` (stereo unspecified), the Potency result in assay [2] and in assay [4] was “inactive” each time.

With `CCC(CC)CC1(C(=O)Nc2ccccc2SC(=O)C(C)C)CCCCC1`, the Potency entry in assay [1] is “inactive”.

In the case of `Cn1nccc1-c1ccccc1Oc1ccc(S(=O)(=O)Nc2nccs2)cc1C#N`, the Potency result in assay [1] is “inactive”.

With `C[C@@H]1C[C@H]2OC(=O)[C@@]3(C)CCC[C@](C)(C23)[C@@]1(O)CCC1=CC(=O)OC1O` (stereo partly specified), the Potency entry in assay [2] and in assay [4] was “inactive” in each case.

`CC1(C)[C@H]2C[C@H](C/C=C\CCCC(=O)O)[C@@H](NC(=O)c3csc4ccc(O)cc34)[C@@H]1C2`: the Potency entry in assay [2] and in assay [4] was “inactive” in each case. For the same molecule, the Potency in assay [5] is 24.8 µM (active); in assay [3], 14.1 µM (active); in assay [6], 31.2 µM (active).

For `O=C(O)CC(CCc1ccccc1)OC1OC(CO)C(O)C(O)C1O` (stereo unspecified), the Potency entry in assay [2], in assay [1] and in assay [4] was “inactive” throughout.

Take `C[C@]1(O)CC[C@@H]2C(C(=O)O)=CO[C@@H](O[C@@H]3O[C@H](COC(=O)/C=C/c4ccc(O)c(O)c4)[C@@H](O)[C@H](O)[C@H]3O)[C@@H]21`: in assay [1], the Potency result is “inactive”.

On to `C=C1C(=O)OC[C@H]2C(C(=O)O)=CC3CC(C)(C)C[C@@]132` (stereo partly specified), for which the Potency entry in assay [2], in assay [1] and in assay [4] was “inactive” each time.

Regarding `NC(=O)[C@H](Cc1ccccc1)NC(=O)[C@H](CCCN=C(N)N)NC(=O)C12CC3CC(CC(C3)C1)C2`, the outcome in assay [2] was “inactive [at 9.29 µM]”. Moreover, the activity change, negative = inhibition in assay [3] was -7.71% [at 19.1 µM].

`CC(CCO)CCC1C2(C)CCCC(C)(C)C2CC[C@@]1(C)O` (stereo partly specified): the Potency result in assay [1] is “inactive”.

With `Cc1ccc(C)c(S(=O)(=O)n2cnc3ccccc32)c1`, the Potency result in assay [2], in assay [1] and in assay [4] was “inactive” each time.

For `CC1CC2OCC3(O)CCC(O)C(C14CC(c1ccoc1)OC4=O)C23CO` (stereo unspecified), the Potency entry in assay [1] was “inactive”.

For the molecule `CC(O)C/C=C/C=C/C(=O)OC1C=C2COC(=O)C2(O)C2(C)CCCC(C)(C)C12` (stereo unspecified), the Potency result in assay [1] was “inactive”.

For `COc1cccc(OC)c1-c1nc(C(=O)N[C@@H](CC(C)C)C(=O)O)cn1-c1ccnc2cc(Cl)ccc12`, the Potency entry in assay [2] and in assay [4] was “inactive” throughout.

With `C=C1C(=O)O[C@@H]2CC(C)=C([C@@H](C)CCCOC(C)=O)[C@@H](O)[C@H]12`, the Potency entry in assay [1] was “inactive”.

For the molecule `CCC(C)/C=C(C)/C=C/C1=CC2=C(Cl)C(=O)C(C)(OC(C)=O)C(=O)C2=CN1C(CC(=O)O)C(=O)O` (stereo unspecified), the Potency result in assay [1] is “inactive”.

Consider `CC(=O)/C=C/C1C(C)CC(O[C@@H]2O[C@H](CO)[C@@H](O)[C@H](O)[C@H]2O)CC1(C)C` (stereo partly specified), for which the Potency result in assay [2] and in assay [4] was “inactive” in each case.

With `COC(=O)c1[nH]c(=O)c2ccccc2c1-c1ccc[nH]1`, the Potency result in assay [1] is “inactive”.

With `O=C(OC[C@H]1O[C@@H](Oc2ccccc2COC(=O)C2(O)C=CCCC2O)[C@H](O)[C@@H](O)[C@@H]1O)c1ccccc1` (stereo partly specified), the Potency result in assay [1] is “inactive”.

In the case of `COCCN1CCC(C(=O)NO)(S(=O)(=O)c2ccc(Oc3ccc(OC(F)(F)F)cc3)cc2)CC1`, the Potency result in assay [2], in assay [3] and in assay [4] was “inactive” throughout.

As for `C=C1CCC[C@]2(C)CC[C@@](O)(C(=C)C(=O)O)C[C@@H]12`, the Potency result in assay [1] was “inactive”.

For the molecule `C/C(=C\CC[C@H](CO)[C@@H]1CC[C@]2(C)C3=C(CC[C@@]12C)[C@@]1(C)CCC(=O)C(C)(C)C1CC3)C(=O)O` (stereo partly specified), the Potency result in assay [1] was “inactive”.

For `CC1=C(CC/C(C)=C/C(=O)O)[C@@]2(C)CCCC(C)(C)C2CC1=O` (stereo partly specified), the Potency result in assay [2] and in assay [4] was “inactive” in each case.

For `COc1cc(C2CC(=O)Nc3c2cc(Br)c2ccccc32)cc(OC)c1OC` (stereo unspecified), the Potency entry in assay [2], in assay [3] and in assay [4] was “inactive” throughout.

On to `Cn1cc(Nc2cnccc2C(=O)O)c2cccnc21`, for which the Potency entry in assay [2], in assay [3] and in assay [4] was “inactive” throughout.

For the molecule `COc1cc(OC)cc(-c2ccc3c(-c4ccc(F)cc4)[nH]nc3n2)c1`, the Potency result in assay [2], in assay [3] and in assay [4] was “inactive” in each case.

For `O=C(/C=C/c1ccc(O)c(O)c1)O[C@H]1[C@H](OC2CCCCC2O)O[C@H](CO)[C@@H](O)[C@@H]1O` (stereo partly specified), the Potency result in assay [1] is “inactive”.

On to `O=C(OC[C@H]1O[C@@H](Oc2ccccc2CO)[C@H](O)[C@@H](O)[C@@H]1O)c1ccccc1`, for which the Potency result in assay [1] was “inactive”.

With `Cc1nnc(-c2ccc3occ(-c4ccc(S(C)=O)cc4)c3c2)o1` (stereo unspecified), the Potency entry in assay [2], in assay [3] and in assay [4] was “inactive” each time.

As to `CC1CC(=O)[C@]2(O)C(C(=O)OCCc3ccc(O)cc3)=CO[C@@H](O[C@@H]3O[C@H](CO)[C@@H](O)[C@H](O)[C@H]3O)[C@H]12` (stereo partly specified), the Potency entry in assay [2], in assay [1] and in assay [4] was “inactive” throughout.

On to `C=C(C)[C@@H]1CC[C@]2(C)CC[C@]3(C)C(CCC4[C@@]5(C)CC[C@H](O)C(C)(C)C5CC[C@]43C)C12` (stereo partly specified), for which the Potency result in assay [2], in assay [1] and in assay [4] was “inactive” in each case.

Take `COC(=O)C1=COC(O[C@@H]2O[C@H](CO)[C@@H](O)[C@H](O)[C@H]2O)/C(=C\COC(=O)/C=C/c2ccccc2)C1CC(=O)OCCc1ccc(O)cc1` (stereo partly specified): the Potency result in assay [2], in assay [3] and in assay [4] was “inactive” each time.

Turning to `NC1(c2ccc(NC(=O)c3ccnc(-c4cc(C(=O)O)ccn4)c3)cc2)CC1`, the Potency result in assay [2], in assay [1] and in assay [4] was “inactive” each time.

On to `CCCSc1nc(NC2CC2c2ccc(F)c(F)c2)c2nnn(C3CC(OCCO)C(O)C3O)c2n1` (stereo unspecified), for which the Potency result in assay [1] was “inactive”.

Take `C=C1CCC2C(C)(C(=O)OC)CCCC2(C)C1CCC1=CCOC1=O` (stereo unspecified): the Potency result in assay [2], in assay [3] and in assay [4] was “inactive” in each case.

For the molecule `Cc1ccc(C)c(NC(=O)CNS(=O)(=O)c2ccc3[nH]c(=O)oc3c2)c1`, the Potency result in assay [1] and in assay [3] was “inactive” each time.

As to `C/C1=C\CC(C)(C)/C=C/C/C(C(=O)O)=C/CC1`, the Potency result in assay [1] was “inactive”. In addition, the Potency in assay [3] was 14.1 µM (active).

As to `CC(C)c1ccc2c(c1)C(O)CC1C(C)(CO)CCCC21C` (stereo unspecified), the Potency entry in assay [1] and in assay [3] was “inactive” in each case.

Consider `CN1CCN(c2nc(-c3ccc(C(=O)NC4(C(=O)NCC#N)CCCCC4)cc3)cs2)CC1`, for which the Potency result in assay [1] and in assay [3] was “inactive” throughout.

For `c1cc(-c2cc(C3CCNCC3)[nH]n2)ccn1`, the Potency entry in assay [1] and in assay [3] was “inactive” throughout.

For the molecule `COc1cc2c(c(OC)c1O)C(c1ccc(O)cc1)C1C(=O)OC3C(COC(=O)C1=C2)OC(CO)(OC1OC(COC(=O)/C=C/c2ccc(OC4OC(C)C(O)C(O)C4O)cc2)C(O)C(O)C1O)C3O` (stereo unspecified), in assay [1], the activity change, negative = cytotoxicity is 2.8% [at 9.29 µM]. In addition, the Potency in assay [5] and in assay [6] was 7.44 µM (active) throughout. Besides, the Potency entry in assay [3] was “inactive”.

`O=C(OC(C(F)(F)F)C(F)(F)F)N1CCN(Cc2cccc(Oc3ccccc3)c2)CC1`: the Potency result in assay [1] and in assay [3] was “inactive” in each case.
